In PubChem BioAssay (Tox21):
Results filed as inconclusive are left out. Active and inactive are the calls of the source. Unless noted, the call rests on the fitted dose curve; in most records, active means well fitted curve in the direction sought with a large enough effect in the repeat runs; inconclusive means weak or mixed curves; inactive means no such curve, though single readings can be large; an effect the other way counts as inactive or inconclusive.

Legend:
[1] = qHTS assay to identify small molecule agonists of the RXR signaling pathway - cell viability counter screen (AID 1159529);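 further: HEK 293T cells carrying an RXR-alpha UAS beta-lactamase reporter; series mostly up to about 77 µM; nearly all actives have a fitted effect of over 50% in size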
In short: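 Same-well viability check after the LiveBLAzer FRET read: CellTiter-Glo added, luminescence measured after 30 min at room temperature. Reporter HEK 293T cells had been treated with compounds for 16 hr following a 5 hr preincubation.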

[2] = qHTS assay to identify small molecule antagonists of the retinoid acid receptor (RAR) signaling pathway - cell viability counter screen (AID 1159551); further: nearly all actives have a fitted effect of over 35% in size
In short: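 Viability of C3RL4 cells is quantified from ATP by luminescence after 6 h treatment at 37 C with compounds and 1 uM retinol.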

[3] = qHTS assay to identify small molecule antagonists of the retinoic acid receptor (RAR) signaling pathway (AID 1159552; further: nearly all actives have a fitted effect of over 50% in size)
In short: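 Readout: luciferase luminescence, 30 min post-reagent at RT. Setup: C3RL4 RARE reporter cells, compounds plus retinol 1 uM final, 6 hr incubation at 37 C and 5% CO2.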

[4] = qHTS assay to identify small molecule agonists of the retinoic acid receptor (RAR) signaling pathway (AID 1159553)
In short: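 Compounds dissolved in DMSO were pinned onto C3RL4 cells seeded the previous day, and plates were held 6 hr at 37 C. RARE-driven luciferase output was then read by luminescence.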

[5] = qHTS assay to identify small molecule antagonists of the estrogen related receptor (ERR) signaling pathway from Tox21 library - cell viability counter screen (AID 1224834); further: nearly all actives have a fitted effect of over 30% in size
In short: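 In this quantitative HTS format, ERR cells receive compounds in DMSO and are incubated for 17.5 h at 37 C. Live-cell protease activity is then detected with CellTiter-Fluor.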

[6] = target: Luciferin 4-monooxygenase (Photinus pyralis) (UniProt P08659); assay: qHTS assay to identify small molecule inhibitors of firefly luciferase (AID 1224835); further: series mostly up to about 120 µM; nearly all actives have a fitted effect of over 25% in size
Luciferin 4-monooxygenase (Photinus pyralis), sequence (P08659 whole entry, looked up): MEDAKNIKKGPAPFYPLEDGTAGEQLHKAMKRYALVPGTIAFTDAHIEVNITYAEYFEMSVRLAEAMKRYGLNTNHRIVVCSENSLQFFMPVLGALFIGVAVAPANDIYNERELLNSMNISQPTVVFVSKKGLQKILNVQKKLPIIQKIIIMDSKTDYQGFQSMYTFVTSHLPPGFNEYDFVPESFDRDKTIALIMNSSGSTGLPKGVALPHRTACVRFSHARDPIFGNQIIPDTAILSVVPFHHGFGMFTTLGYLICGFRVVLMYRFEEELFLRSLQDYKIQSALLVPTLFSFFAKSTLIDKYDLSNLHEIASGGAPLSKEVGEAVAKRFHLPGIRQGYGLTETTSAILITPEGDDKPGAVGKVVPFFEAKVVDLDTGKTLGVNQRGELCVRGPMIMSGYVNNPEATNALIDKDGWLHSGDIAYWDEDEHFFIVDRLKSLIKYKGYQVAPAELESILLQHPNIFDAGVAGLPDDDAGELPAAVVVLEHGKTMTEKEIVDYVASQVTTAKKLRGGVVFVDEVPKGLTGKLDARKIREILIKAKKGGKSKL
In short: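 Inhibition of purified Photinus luciferase is measured by luminescence. Substrate levels (D-luciferin, ATP) sit at their KM values. Each compound is tested in a concentration series.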

[7] = qHTS assay to identify small molecule agonists of the constitutive androstane receptor (CAR) signaling pathway - cell viability counter screen (AID 1224836); further: series mostly up to about 92 µM; nearly all actives have a fitted effect of over 45% in size
In short: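 Compound titrations (15 concentrations) went onto HepG2-CYP2B6-hCAR cells 4 h after seeding, alongside PK11195 at a final 0.75 uM; a 23 h, 37 C/5% CO2 incubation preceded CellTiter-Fluor viability measurement.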

[8] = qHTS assay to identify small molecule antagonists of the constitutive androstane receptor (CAR) signaling pathway - cell viability counter screen (AID 1224837); further: series mostly up to about 92 µM; nearly all actives have a fitted effect of over 45% in size
In short: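 In quantitative HTS format, compounds at 15 concentrations were applied to HepG2 cells double-transfected with hCAR and CYP2B6-2.2kb under 50 nM CITCO stimulation; live-cell protease activity was read after 23 hr via CellTiter-Fluor.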

[9] = qHTS assay to identify small molecule antagonists of the estrogen related receptor signaling pathway with the pleiotropic PPARgamma coactivator (PGC) from Tox21 10K library - cell viability counter screen (AID 1224840; active means well fitted cell-killing curve with a large enough effect in the repeat runs, not every such curve was filed as active; further: nearly all actives have a fitted effect of over 40% in size)
In short: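 Viability counter screen, PGC/ERR cells: 17.5 h compound exposure at 37 C, CellTiter-Fluor fluorescence endpoint.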

[10] = qHTS assay to identify small molecule antagonists of the estrogen related receptor signaling pathway with the pleiotropic PPARgamma coactivator (PGC) from Tox21 10K library (AID 1224841; call rule not given here; further: series mostly up to about 92 µM; actives are mostly falling curves and most rising ones were filed inactive; nearly all actives have a fitted effect of over 50% in size)
In short: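 In the PGC/ERR line, DMSO solutions of test chemicals are pin-delivered to 2,000 cells/well six hours after dispensing. Following eighteen hours' incubation, One-Glo reagent is added and luminescence recorded.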

[11] = qHTS assay to identify small molecule agonists of the estrogen related receptor signaling pathway with the pleiotropic PPARgamma coactivator (PGC) from Tox21 10K library (AID 1224842); further: nearly all actives have a fitted effect of over 15% in size
In short: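 Luminescence from One-Glo (30 min, room temperature) measured after PGC/ERR cells had 18 h at 37 C with pinned compound (23 nL in DMSO). Cells had been seeded at 2,000 per well and pre-incubated 6 h.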

[12] = target: Nuclear receptor subfamily 1 group I member 3 (Homo sapiens) (UniProt Q14994); assay: qHTS assay to identify small molecule agonists of the constitutive androstane receptor (CAR) signaling pathway (AID 1224839); further: nearly all actives have a fitted effect of over 15% in size; further: potency means the concentration at half of the fitted maximal effect;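 on activation: HepG2 cells stably carrying human CAR and a CYP2B6 luciferase reporter; series mostly up to about 92 µM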
Nuclear receptor subfamily 1 group I member 3 (Homo sapiens), sequence (Q14994 whole entry, looked up): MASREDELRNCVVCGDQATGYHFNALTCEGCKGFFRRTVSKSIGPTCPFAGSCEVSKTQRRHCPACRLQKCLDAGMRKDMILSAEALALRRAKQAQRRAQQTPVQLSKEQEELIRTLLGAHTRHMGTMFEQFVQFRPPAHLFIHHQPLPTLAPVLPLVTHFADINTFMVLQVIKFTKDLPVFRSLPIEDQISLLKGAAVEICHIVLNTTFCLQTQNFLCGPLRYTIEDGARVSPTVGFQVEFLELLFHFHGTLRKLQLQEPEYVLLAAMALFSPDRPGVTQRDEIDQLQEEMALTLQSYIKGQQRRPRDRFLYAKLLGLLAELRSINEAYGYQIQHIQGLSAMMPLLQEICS
In short: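 In this screen, CAR-driven CYP2B6 promoter activity is measured by luminescence in HepG2-CYP2B6-hCAR cells after 24 h with test compounds and 0.75 uM PK11195 (final concentration).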

[13] = target: Thyrotropin receptor (Homo sapiens) (UniProt P16473); assay: qHTS assay to identify small molecule agonists of the thyroid stimulating hormone receptor (TSHR) signaling pathway (AID 1224843; calls by dose curve; further: nearly all actives have a fitted effect of over 45% in size)
Thyrotropin receptor (Homo sapiens), sequence (P16473 whole entry, looked up): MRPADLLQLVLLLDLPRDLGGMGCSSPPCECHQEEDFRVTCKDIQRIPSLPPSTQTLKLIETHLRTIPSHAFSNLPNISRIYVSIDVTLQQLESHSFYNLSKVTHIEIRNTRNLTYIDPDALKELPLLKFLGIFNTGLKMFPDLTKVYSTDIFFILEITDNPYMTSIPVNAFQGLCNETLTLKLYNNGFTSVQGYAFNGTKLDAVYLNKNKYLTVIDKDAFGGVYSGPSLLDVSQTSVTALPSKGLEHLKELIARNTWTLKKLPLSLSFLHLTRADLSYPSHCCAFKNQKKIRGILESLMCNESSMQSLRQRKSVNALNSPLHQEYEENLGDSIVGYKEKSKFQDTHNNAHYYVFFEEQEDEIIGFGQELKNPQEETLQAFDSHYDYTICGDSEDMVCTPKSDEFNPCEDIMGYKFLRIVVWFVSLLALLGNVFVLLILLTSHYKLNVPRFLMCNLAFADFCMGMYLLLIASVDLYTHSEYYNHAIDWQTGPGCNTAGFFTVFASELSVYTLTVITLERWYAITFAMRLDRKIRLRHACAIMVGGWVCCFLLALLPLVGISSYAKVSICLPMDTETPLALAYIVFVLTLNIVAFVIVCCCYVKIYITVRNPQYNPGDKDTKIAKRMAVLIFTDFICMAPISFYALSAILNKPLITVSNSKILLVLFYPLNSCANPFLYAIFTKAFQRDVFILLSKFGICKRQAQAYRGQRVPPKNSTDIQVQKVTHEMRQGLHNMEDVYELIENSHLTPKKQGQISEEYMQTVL
In short: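 A cell-based cAMP HTRF format was run in TSHR-transfected HEK293 cells, 800 per well. Treatment: 30 min, room temperature. Detection: 1 h with labelled cAMP and anti-cAMP cryptate. Concentration-response over 15 points, three replicates.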

[14] = target: Nuclear receptor subfamily 1 group I member 3 (Homo sapiens) (UniProt Q14994); assay: qHTS assay to identify small molecule antagonists of the constitutive androstane receptor (CAR) signaling pathway (AID 1224838); further: nearly all actives have a fitted effect of over 40% in size
In short: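 CITCO-stimulated (50 nM final) HepG2 cells stably transfected with hCAR and CYP2B6-2.2kb luciferase were exposed to compounds at 15 concentrations for 24 h at 37 C/5% CO2. A luciferase reagent was added and luminescence recorded after 30 min.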
On the % scale 0 is the no-effect control and ±100 the full control effect.

C=CC(=O)OCCN(C)C
inactive: Potency [1] | Potency [2] | Potency [3] | Potency [4] | Potency [5] | Potency [6] | Potency [7] | Potency [8] | Potency [9] | Potency [10] | Potency [11]

O=C(O)c1c(Cl)ccc2cc(Cl)cnc12
inactive: Potency [1] | Potency [2] | Potency [3] | Potency [4] | Potency [5] | Potency [6] | Potency [7] | Potency [8] | Potency [12] | Potency [9] | Potency [13]

CCNP(=S)(OC)O/C(C)=C/C(=O)OC(C)C (configuration not stated)
active: Potency [12] 27.3 µM
inactive: Potency [1] | Potency [2] | Potency [3] | Potency [4] | Potency [5] | Potency [6] | Potency [7] | Potency [8] | Potency [9]

Brc1c(Br)c(Br)c(Br)c(Br)c1Br
inactive: activity change, negative = cytotoxicity [1] 7.53% [at 6.97 µM] | activity change, negative = cytotoxicity [2] -4.22% [at 8.39 µM] | activity, negative = inhibition [3] -18.1% [at 8.39 µM] | activation [4] -2.33% [at 8.36 µM] | viability change, negative = cytotoxic [5] 3.18% [at 8.39 µM] | activity change, negative = inhibition [6] -3.44% [at 10.5 µM] | viability change, negative = cytotoxic [7] 3.28% [at 8.39 µM] | activity change, negative = cytotoxicity [8] -3.15% [at 8.39 µM] | activation [12] -2.38% [at 8.39 µM] | activation [13] 1.42% [at 8.39 µM]

CN=CNc1ccc(C)cc1C
inactive: Potency [1] | Potency [2] | Potency [3] | Potency [4] | Potency [5] | Potency [6] | Potency [7] | Potency [8] | Potency [9] | Potency [10] | Potency [11]

O=C(NC(O)C(Cl)(Cl)Cl)NC(O)C(Cl)(Cl)Cl (configuration not stated)
inactive: Potency [1] | Potency [2] | Potency [3] | Potency [4] | Potency [5] | Potency [6] | Potency [7] | Potency [8] | Potency [9]

CCCOC(=O)c1cncn1C(C)c1ccccc1 (configuration not stated)
inactive: Potency [1] | Potency [2] | Potency [3] | Potency [4] | Potency [5] | Potency [6] | Potency [7] | Potency [8] | Potency [14] | Potency [9] | Potency [10] | Potency [11] | Potency [13]

CC(=O)OCC1=C(C(=O)O)N2C(=O)[C@@H](N)[C@H]2SC1
inactive: activity change, negative = cytotoxicity [1] -9.25% [at 15.8 µM] | activity change, negative = cytotoxicity [2] 0.328% [at 19 µM] | activity, negative = inhibition [3] -17.1% [at 19 µM] | Potency [4] | viability change, negative = cytotoxic [5] 3.81% [at 19 µM] | activity change, negative = inhibition [6] 5.1% [at 23.6 µM] | viability change, negative = cytotoxic [7] 12.6% [at 19 µM] | activity change, negative = cytotoxicity [8] 5.22% [at 19 µM] | activation [12] 4.04% [at 19 µM] | activity, negative = inhibition [10] -8.84% [at 19 µM] | activation [11] -2.61% [at 19 µM] | activation [13] 9.8% [at 19 µM]
